Screening results as filed in PubChem.
Sampled rows, rich in hits. Any-hit rate of the full collection: about 7%.
AHR activator = activates the human aryl hydrocarbon receptor. activation, % at 5 µM. AHR-responsive luciferase reporter cells, luminescence. 320,000 compounds, 2.5% hits. AID 2796; in the data active = activation above about 47%;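 also: 0% = vehicle wells and 100% = reference agonist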
GRIN3A LBD mod = modulators (binders) of human NR3A ligand-binding domain | NR3A LBD differential scanning fluorimetry, Tm shift; 0% = protein alone, 100% = glycine-bound protein | Tm shift relative to glycine control, % at 25 µM | 340,000 compounds, 2.5% hits | AID 1259313;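 active = melting temperature shift of at least 10% of the positive control shift, at one fixed dose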
KLK7 zymogen act = activates the human kallikrein-7 zymogen; P49862; purified proKLK7, EDANS-DABCYL substrate fluorescence; 100% is mature enzyme control, 0% vehicle; activation, % at 7 µM; 370,000 compounds, 0.9% hits;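 active = activation above the mean of all tested compounds plus 3 SD, computed per campaign excluding outliers beyond control limits, cut at about 13% in these data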
ADAM10 inh = inhibitors of human ADAM10; recombinant ADAM10, EDANS/DABCYL FRET peptide cleavage, 3 h; inhibition, % at 7 µM; 370,000 compounds, 0.62% hits;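 active = inhibition above a per-campaign cutoff equal to the mean of compounds falling between control-based bounds plus 3 SD, cut at about 20% in these data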;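 also: 0% = DMSO wells while the 100% control is not disclosed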
rCAG RNA binder = r(CAG) repeat RNA binding. inhibition, % at 3 µM. TO-PRO-1 dye displacement fluorescence. AID 651821. 370,000 compounds, 1.3% hits;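 active = inhibition above the plate cutoff, the mean of all test compounds on that plate plus 3 SD, cut at about 35% in these data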;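 also: 0% = DMSO alone and 100% = 100 µM mitoxantrone as full dye displacement; higher means more dye released from RNA so lower well fluorescence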
ADAM17 inh = inhibits human ADAM17; 370,000 compounds, 0.83% hits; inhibition, % at 6.95 µM; recombinant ADAM17, EDANS/DABCYL FRET peptide cleavage;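 active = inhibition above the mean of compounds lying between control limits plus 3 SD, set per campaign, cut at about 8.5% in these data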;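 also: 0% = DMSO-only wells as the low control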
Target sequence (P78536 215-824 limits assumed): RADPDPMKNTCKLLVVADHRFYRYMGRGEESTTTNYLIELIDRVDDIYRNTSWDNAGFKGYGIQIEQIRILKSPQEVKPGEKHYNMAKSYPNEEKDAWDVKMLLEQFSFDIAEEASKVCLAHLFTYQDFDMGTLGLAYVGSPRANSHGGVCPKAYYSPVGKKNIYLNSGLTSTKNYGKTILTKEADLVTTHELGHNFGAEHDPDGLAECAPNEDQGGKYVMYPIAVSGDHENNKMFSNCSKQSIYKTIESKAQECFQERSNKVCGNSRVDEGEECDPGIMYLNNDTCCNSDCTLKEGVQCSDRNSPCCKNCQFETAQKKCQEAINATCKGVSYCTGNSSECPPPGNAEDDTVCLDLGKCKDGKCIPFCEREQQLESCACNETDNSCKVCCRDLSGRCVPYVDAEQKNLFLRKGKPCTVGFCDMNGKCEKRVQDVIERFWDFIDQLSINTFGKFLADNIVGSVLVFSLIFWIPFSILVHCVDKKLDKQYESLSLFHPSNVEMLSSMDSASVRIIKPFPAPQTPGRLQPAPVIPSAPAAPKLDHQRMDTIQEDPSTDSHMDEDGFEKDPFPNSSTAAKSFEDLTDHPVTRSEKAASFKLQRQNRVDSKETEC
KLK7 act conf = proKLK7 activation, confirmation. shares compounds with KLK7 zymogen act. purified proKLK7, EDANS-DABCYL substrate fluorescence; scaled: vehicle 0, mature enzyme 100. activation, % at 7 µM. 3,200 compounds, 68% hits;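 active = activation, as change over the incubation, above the mean of all tested compounds plus 3 SD, cut at about 13% in these data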
EDANS-DABCYL int = optically interferes with EDANS-DABCYL signal, flagging KLK7 hits. shares compounds with KLK7 zymogen act. EDANS-DABCYL substrate fluorescence interference, no enzyme, 4 h; solvent 0%, active enzyme control 100%. activation, % at 7 µM. 3,200 compounds, 80% hits;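 active = activation above the all-compound mean plus 3 SD, ignoring values outside control-based bounds, cut at about 4.8% in these data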;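 also: value is the 4 h activation minus the activation read at time zero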
* marks the source's active call; other numbers are inactive results; i = inactive; x = not tested or not shown.

SMILES	AHR activator	GRIN3A LBD mod	KLK7 zymogen act	ADAM10 inh	rCAG RNA binder	ADAM17 inh	KLK7 act conf	EDANS-DABCYL int
Cc1c(-c2ccccc2)c(=O)oc2cc(O)ccc12	0.8	1.3	25.2*	i	5.8	i	64.7*	69.0*
c1ccc(N=Nc2cn[nH]c2-c2ccco2)cc1	x	-0.9	-0.1	14.6	5.0	1.7	x	x
CC(=O)Nc1ccc(/C(N=Nc2ccccc2)=N/N=C(N)N)cc1	x	-4.6	0.8	-9.2	8.0	-4.2	x	x
COc1cccc(CNS(=O)(=O)c2c(C)[nH]c(C)c2C(=O)N2CCCCC2)c1	5.0	-2.6	0.8	3.6	-1.6	-0.3	x	x
Cc1ccc(CNC(=O)CSc2ccc(-c3cccs3)nn2)cc1	22.6	-2.4	0.4	0.3	-1.9	0.0	x	x
CCc1cc2ccc(OC)cc2nc1SCC(=O)NNC(C)=O	13.2	-2.0	-0.9	-3.0	-4.0	-2.8	x	x
COc1ccc2c(c1)CNC2CS(=O)(=O)NCCc1ccccc1 (stereo not given)	x	x	-1.3	-82.7	10.1	-21.2	x	x
Oc1ccccc1Nc1ncnc2c1oc1ccccc12	19.7	0.8	-0.6	0.7	8.0	-2.1	x	x
COCC#Cc1ccc(CC[C@H]2O[C@H]3CC[C@@H](CO)O[C@H]3C[C@H]2n2cc(C3CC3)nn2)cc1	x	x	0.1	-0.9	-0.5	4.9	x	x
Cc1ccccc1-c1cc2nc(NCc3ccccc3F)n(C)c(=O)c2s1	x	x	0.5	-6.9	3.5	-3.7	x	x
COc1ccc(CNc2nc3ccccc3n2C)c(OC)c1	26.1	0.7	-0.3	0.2	-1.2	-3.1	x	x
COC(=O)Cc1c(C)c2cc(Cl)c(OC(=O)c3ccco3)cc2oc1=O	0.9	2.9	88.2*	i	0.1	i	397.1*	432.2*
COc1cc(Cn2cc([C@]34C[C@H]5C(=O)N(C)CC(=O)N5[C@H]3N(S(=O)(=O)c3ccccc3)c3ccccc34)c3ccccc32)cc(OC)c1	x	x	x	5.3	x	1.2	x	x
O=C(N[C@H](Cc1ccccc1)C(=O)N1CCN(CC(=O)N2CCCC2)CC1)[C@H]1O[C@@H](n2ccc(=O)[nH]c2=O)[C@H](O)[C@@H]1O	x	x	-0.1	-16.1	-0.7	-3.3	x	x
O=c1cc(CN2CCc3ccccc32)c2ccc(O)cc2o1	11.0	-14.8	18.8*	-400.6	10.0	-127.1	40.8*	45.1*
CCOc1ccccc1Oc1coc2cc(OC(=O)c3ccco3)ccc2c1=O	1.0	-2.5	95.6*	i	-3.3	-182.0	264.4*	235.0*
Nc1cccc2c1C(=O)N(C(=O)c1ccco1)C2=O	1.3	-0.8	31.6*	-101.6	0.2	-22.4	153.9*	177.7*
COc1ccc(C2=NCCc3cc(OC)c(OC)cc32)cc1OC	5.3	-5.2	16.6*	-22.8	-3.4	-8.6	-0.7	11.3*
COc1cccc(C(=O)N[C@H](C(=O)N2CCC[C@H]2C(=O)NCc2ccccc2)C2CCCCC2)c1	x	x	-0.4	-2.3	-0.1	-3.9	x	x
CSc1ccc(/C=C/C(=O)c2c(O)cc(C)oc2=O)cc1	2.5	-3.9	13.6*	-53.2	26.8	-21.0	-3.6	-3.5
O=C1CC(N(O)c2ccccc2)C(=O)N1c1cc(Cl)cc(Cl)c1 (stereo not given)	-6.2	-1.7	47.8*	-9.1	18.1	0.4	645.3*	616.9*
CC(=O)C1=CCC(c2cccs2)N(S(=O)(=O)c2ccc(C)cc2)C1 (stereo not given)	x	x	0.2	-7.9	4.9	-7.2	x	x
COc1cccc(-c2cc(=O)c3cc(NC(C)=O)ccc3[nH]2)c1	15.3	-2.2	25.3*	i	-1.6	-373.4	32.5*	32.0*
CC(=O)N1CCN(C2c3cccc4cccc(c34)C2NS(=O)(=O)c2ccccc2)CC1 (stereo not given)	9.5	-0.2	0.8	11.0	4.3	0.2	x	x
COc1ccccc1N/N=C/c1c(CO)cnc(C)c1O	17.0	8.2	20.6*	-475.3	-2.2	-155.0	34.4*	39.0*
O=C(CCn1nnc(-c2cccs2)n1)N1CCOCC1	x	x	-0.3	-4.7	1.9	-0.3	x	x
Nc1nc2cc3c(cc2cc1C(=O)NCc1cccnc1)OCO3	x	x	18.1*	i	5.5	i	29.6*	36.4*
